PubChem BioAssay (NCI)
The panel holds about 83,000 compounds, 20% with a hit somewhere; the sample as a whole holds those more often.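 Single-dose data. Exposure time 48 hours. Values below 10 considered active.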 Values without a mark were called inactive. Calls of active or inactive are those of the source.

Columns and labels:
Experiment in all cases: NCI-60 one-dose screen, 48 h (100 = growth as untreated, 0 = no growth, -100 = all killed)
Details in all cases: 10 µM unless noted
T-47D breast = test system: T-47D breast
BT-549 breast = test system: BT-549 breast
MDA-MB-435 melanoma = test system: MDA-MB-435 melanoma
MCF7 breast = test system: MCF7 breast
HCT-116 colon = test system: HCT-116 colon
HCC-2998 colon = test system: HCC-2998 colon
KM12 colon = test system: KM12 colon

Structure (SMILES)	growth (T-47D breast)	growth (BT-549 breast)	growth (MDA-MB-435 melanoma)	growth (MCF7 breast)	growth (HCT-116 colon)	growth (HCC-2998 colon)	growth (KM12 colon)
O=c1oc2c(cnc3ccccc32)cc1-c1cccs1	95.9%	96.9%	103%	98.1%	91.1%	117%	105%
Cc1cccc(NC(=O)CSc2nc3ccc([N+](=O)[O-])cc3[nH]2)c1	51.8%	100%	72%	86.5%	70%	96.9%	81.9%
CCCCCCC(CCCC)COC(=O)c1ccc(Cl)cc1 (stereo not drawn)	103%	107%	107%	101%	104%	121%	108%
Cn1c(=O)c2c(c3ccccc31)OC(N)=C(C#N)C21C(=O)c2ccccc2C1=O	96.3%	87.2%	98.4%	90%	92.2%	101%	95.2%
CN(C)c1ccc(-c2cc(-c3ccc(Nc4nc(Nc5ccc(Cl)cc5)nc(Nc5ccc(Cl)cc5)n4)cc3)nc(N)c2C#N)cc1	41.3%	95.6%	84%	41.9%	60.5%	107%	74.1%
CC1(C)CC[C@]2(C(=O)N3CCOCC3)CC[C@]3(C)C(=CC[C@@H]4[C@@]5(C)C/C(=C/c6ccncc6)C(=O)C(C)(C)[C@@H]5CC[C@]43C)[C@@H]2C1	20.2%	-2.62% (active)	6.81% (active)	8.43% (active)	-32.6% (active)	-24.5% (active)	6.58% (active)
CCCCCCOC(=O)CC1=C(C)/C(=C/c2[nH]c(-c3ccc[nH]3)cc2OC)N=C1C	-32.8% (active)	-33.9% (active)	-82.4% (active)	-24.1% (active)	–	-47.5% (active)	-51.4% (active)
Cc1cc(C)cc(Nc2ccc([N+](=O)[O-])c(NCCN3CCOCC3)n2)c1	56.3%	9.31% (active)	-30.1% (active)	13.2%	5.31% (active)	9% (active)	15.4%
CCOC(=O)Nc1nc2ccc(SCC(C)C)cc2s1	24.3%	47.1%	104%	20.6%	31.4%	75%	34.4%
N#Cc1nc(-c2ccc(F)cc2)oc1S(=O)(=O)N1CCN(c2ccc(F)cc2)CC1	85.8%	103%	86.8%	40.9%	46.7%	109%	102%
Cc1[nH]c(C(=O)Nc2cccc(OC3CCNCC3)c2)c(Cl)c1Cl	87.9%	84.6%	43%	47.4%	46.2%	2.97% (active)	57%
COc1cccc(OC)c1Oc1c(-c2nc3ccccc3s2)c(C)nn1-c1ccccc1	42.1%	36.3%	88.1%	82.1%	53.8%	81.9%	59.7%
